Source: PubChem BioAssay AID1159580 (chemical genetic matrix, 2015)
In all, about 5,500 compounds went through this assay and about 2,000 (36%) were called active. Roughly 18% stayed inconclusive and do not appear here. No stated cut-off is given here; in the data, active means normalized growth mostly below about 0.91 (no sharp cut-off); inconclusive means no clear call, values can overlap the other calls; inactive means mostly above about 0.92. The list shows a part of the results.

Assay: chemical genetic growth profiling, strain panel (AID 1159580);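 further: tested at 20 µM; growth read once vehicle control cultures reached saturation at 30 °C; 1 = growth at the plate median or of vehicle wells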
Conditions: S. cerevisiae deletion strains, growth OD

Measured: normalized growth

C=C1CCC2[C@](C)(CO)[C@H](O)CC[C@@]2(C)[C@@H]1C/C=C1/C(=O)OC[C@H]1O (some centres undefined)
inactive: locus YAL013W, strain DEP1, stronger effect = lower value 1.01 | locus YAL021C, strain ccr4, stronger effect = lower value 0.993 | locus YAL026C, strain drs2, stronger effect = lower value 0.992 | locus YAL030W, strain snc1, stronger effect = lower value 0.996 | locus YBL061C, strain skt5, stronger effect = lower value 1 | locus YBR009C, strain hhf1, stronger effect = lower value 1.02 | locus YBR021W, strain FUR4, stronger effect = lower value 1 | locus YBR023C, strain chs3, stronger effect = lower value 0.999 | locus YBR171W, strain sec66, stronger effect = lower value 0.978 | locus YBR229C, strain ROT2, stronger effect = lower value 1.01 | locus YBR231C, strain swc5, stronger effect = lower value 0.996 | locus YBR279W, strain paf1, stronger effect = lower value 1 | locus YCL011C, strain gbp2, stronger effect = lower value 0.985 | locus YCL016C, strain dcc1, stronger effect = lower value 0.998 | locus YCL029C, strain bik1, stronger effect = lower value 1.03 | locus YCL069W, strain vba3, stronger effect = lower value 1.01 | locus YCR088W, strain abp1, stronger effect = lower value 1 | locus YDL005C, strain med2, stronger effect = lower value 0.961 | locus YDL035C, strain GPR1, stronger effect = lower value 1.02 | locus YDL040C, strain nat1, stronger effect = lower value 0.995 | locus YDL074C, strain BRE1, stronger effect = lower value 1.06 | locus YDL101C, strain DUN1, stronger effect = lower value 1.02 | locus YDL185W, strain tfp1, stronger effect = lower value 1.03 | locus YDL192W, strain arf1, stronger effect = lower value 1.02 | locus YDR001C, strain nth1, stronger effect = lower value 0.988 | locus YDR069C, strain doa4, stronger effect = lower value 0.992 | locus YDR101C, strain arx1, stronger effect = lower value 1.01 | locus YDR137W, strain rgp1, stronger effect = lower value 0.995 | locus YDR159W, strain sac3, stronger effect = lower value 1.04 | locus YDR162C, strain NBP2, stronger effect = lower value 1.04 | locus YDR195W, strain ref2 0.949 | locus YDR297W, strain sur2, stronger effect = lower value 1 | locus YDR318W, strain mcm21, stronger effect = lower value 1.05 | locus YDR334W, strain swr1, stronger effect = lower value 0.987 | locus YDR335W, strain msn5, stronger effect = lower value 0.986 | locus YDR388W, stronger effect = lower value 1.01 | locus YDR392W, strain spt3, stronger effect = lower value 0.998 | locus YDR502C, strain sam2, stronger effect = lower value 1.05 | locus YEL003W, strain gim4, stronger effect = lower value 0.995 | locus YEL037C, strain rad23, stronger effect = lower value 0.999 | locus YEL061C, strain CIN8 (second series), stronger effect = lower value 0.99 | locus YEL061C, strain CIN8, stronger effect = lower value 1.01 | locus YER015W, strain faa2, stronger effect = lower value 0.994 | locus YER016W, strain bim1, stronger effect = lower value 0.978 | locus YER110C, stronger effect = lower value 1.02 | locus YER111C, strain swi4, stronger effect = lower value 0.988 | locus YER155C, strain BEM2 (second series), stronger effect = lower value 0.995 | locus YER155C, strain BEM2, stronger effect = lower value 1.02 | locus YER167W, strain BCK2, stronger effect = lower value 1.01 | locus YFR010W, strain ubp6, stronger effect = lower value 1.02 | locus YGL078C, strain dbp3, stronger effect = lower value 1.03 | locus YGL086W, strain mad1, stronger effect = lower value 1.01 | locus YGL167C, strain pmr1, stronger effect = lower value 0.992 | locus YGL173C, strain kem1, stronger effect = lower value 1.01 | locus YGL227W, strain vid30, stronger effect = lower value 0.991 | locus YGL240W, strain doc1, stronger effect = lower value 0.999 | locus YGL248W, strain PDE1, stronger effect = lower value 1.03 | locus YGL253W, strain hxk2, stronger effect = lower value 0.971 | locus YGR078C, strain PAC10, stronger effect = lower value 1.03 | locus YGR135W, strain pre9, stronger effect = lower value 1.05 | locus YGR252W, strain gcn5, stronger effect = lower value 1.01 | locus YHR013C, strain ard1, stronger effect = lower value 0.983 | locus YHR027C, strain rpn1, stronger effect = lower value 0.976 | locus YHR079C, strain IRE1 (second series), stronger effect = lower value 1.03 | locus YHR094C, strain hxt1, stronger effect = lower value 1.02 | locus YHR129C, strain ARP1, stronger effect = lower value 1.01 | locus YHR142W, strain chs7, stronger effect = lower value 0.976 | locus YHR200W, strain rpn10, stronger effect = lower value 1.03 | locus YIL066C, strain RNR3, stronger effect = lower value 1.02 | locus YIL073C, strain SPO22, stronger effect = lower value 1.11 | locus YIL125W, strain kgd1, stronger effect = lower value 1.03 | locus YIR030C, strain dcg1, stronger effect = lower value 1.03 | locus YJL092W, strain hpr5, stronger effect = lower value 0.985 | locus YJL095W, strain BCK1 (second series), stronger effect = lower value 0.982 | locus YJL095W, strain BCK1, stronger effect = lower value 1.05 | locus YJL115W, strain asf1, stronger effect = lower value 0.955 | locus YJL129C, strain trk1, stronger effect = lower value 0.982 | locus YJL134W, strain LCB3, stronger effect = lower value 1.01 | locus YJL154C, strain vps35, stronger effect = lower value 0.984 | locus YJL164C, strain tpk1, stronger effect = lower value 1.01 | locus YJL166W, strain qcr8, stronger effect = lower value 0.987 | locus YJL168C, strain set2, stronger effect = lower value 1.02 | locus YJL187C, strain SWE1 (second series), stronger effect = lower value 1.02 | locus YJL187C, strain SWE1, stronger effect = lower value 0.996 | locus YJR043C, strain POL32, stronger effect = lower value 1.02 | locus YKL009W, strain mrt4, stronger effect = lower value 1.02 | locus YKL068W, stronger effect = lower value 1.02 | locus YKL085W, strain MDH1 (second series), stronger effect = lower value 1.03 | locus YKL085W, strain MDH1, stronger effect = lower value 1.03 | locus YKL160W, strain elf1, stronger effect = lower value 0.995 | locus YKL190W, strain CNB1, stronger effect = lower value 1.01 | locus YKR001C, strain vps1, stronger effect = lower value 1.07 | locus YKR026C, strain gcn3, stronger effect = lower value 0.999 | locus YKR091W, strain srl3, stronger effect = lower value 0.979 | locus YLL001W, strain dnm1, stronger effect = lower value 1.01 | locus YLL026W, stronger effect = lower value 0.993 | locus YLL041C, strain sdh2, stronger effect = lower value 1.02 | locus YLR027C, strain aat2, stronger effect = lower value 1 | locus YLR039C, strain RIC1, stronger effect = lower value 1.09 | locus YLR058C, strain SHM2, stronger effect = lower value 1.04 | locus YLR102C, strain apc9, stronger effect = lower value 1.02 | locus YLR221C, strain rsa3, stronger effect = lower value 1.04 | locus YLR258W, strain gsy2, stronger effect = lower value 1.01 | locus YLR262C, strain YPT6 (second series), stronger effect = lower value 0.975 | locus YLR268W, strain sec22, stronger effect = lower value 1.04 | locus YLR320W, strain mms22, stronger effect = lower value 1.04 | locus YLR330W, strain CHS5, stronger effect = lower value 1.02 | locus YLR342W, strain FKS1, stronger effect = lower value 1.02 | locus YLR357W, strain rsc2, stronger effect = lower value 0.979 | locus YLR370C, strain arc18, stronger effect = lower value 0.972 | locus YLR371W, strain rom2, stronger effect = lower value 1.02 | locus YLR384C, strain iki3, stronger effect = lower value 0.993 | locus YLR418C, strain cdc73, stronger effect = lower value 1.07 | locus YML016C, strain PPZ1, stronger effect = lower value 1.01 | locus YML032C, strain rad52, stronger effect = lower value 1.03 | locus YML120C, strain ndi1, stronger effect = lower value 1 | locus YML124C, strain tub3, stronger effect = lower value 1.03 | locus YMR058W, strain fet3, stronger effect = lower value 0.977 | locus YMR078C, strain ctf18, stronger effect = lower value 1.03 | locus YMR125W, strain sto1, stronger effect = lower value 0.98 | locus YMR129W, stronger effect = lower value 0.98 | locus YMR205C, strain PFK2, stronger effect = lower value 0.995 | locus YMR223W, strain ubp8, stronger effect = lower value 1.03 | locus YMR231W, strain pep5, stronger effect = lower value 0.997 | locus YMR307W, strain GAS1, stronger effect = lower value 0.967 | locus YNL067W, strain RPL9B, stronger effect = lower value 1.02 | locus YNL071W, strain lat1, stronger effect = lower value 1 | locus YNL209W, strain ssb2, stronger effect = lower value 0.987 | locus YNL233W, strain BNI4, stronger effect = lower value 1.02 | locus YNL248C, strain rpa49, stronger effect = lower value 0.979 | locus YNL250W, strain rad50, stronger effect = lower value 1.04 | locus YNL271C, strain bni1, stronger effect = lower value 1.03 | locus YNL298W, strain CLA4, stronger effect = lower value 1.03 | locus YNL307C, strain MCK1, stronger effect = lower value 1.04 | locus YNL322C, strain KRE1 (second series), stronger effect = lower value 0.977 | locus YNR049C, strain mso1, stronger effect = lower value 0.974 | locus YNR052C, strain pop2, stronger effect = lower value 1.03 | locus YOL006C, strain TOP1, stronger effect = lower value 1.07 | locus YOL012C, strain htz1 1.13 | locus YOL147C, strain pex11, stronger effect = lower value 1.04 | locus YOR001W, strain rrp6, stronger effect = lower value 1.01 | locus YOR061W, strain CKA2, stronger effect = lower value 1.02 | locus YOR069W, strain VPS5, stronger effect = lower value 1.01 | locus YOR070C, strain gyp1, stronger effect = lower value 1.01 | locus YOR080W, strain dia2, stronger effect = lower value 0.966 | locus YOR083W, strain WHI5, stronger effect = lower value 1 | locus YOR106W, strain vam3, stronger effect = lower value 0.986 | locus YOR136W, strain idh2, stronger effect = lower value 1.04 | locus YOR144C, strain elg1, stronger effect = lower value 1.03 | locus YOR184W, strain ser1, stronger effect = lower value 1.05 | locus YOR265W, strain rbl2, stronger effect = lower value 0.993 | locus YOR270C, strain vph1, stronger effect = lower value 1.02 | locus YOR290C, strain snf2, stronger effect = lower value 0.966 | locus YOR316C, strain cot1, stronger effect = lower value 1.03 | locus YPL051W, strain arl3, stronger effect = lower value 0.986 | locus YPL078C, strain atp4, stronger effect = lower value 0.982 | locus YPL106C, strain sse1, stronger effect = lower value 1 | locus YPL240C, strain hsp82, stronger effect = lower value 0.998 | locus YPL241C, strain CIN2, stronger effect = lower value 1.01 | locus YPR119W, strain clb2, stronger effect = lower value 1.02 | locus YPR141C, strain kar3, stronger effect = lower value 1.01 | locus YPR163C, strain tif3, stronger effect = lower value 1.04 | locus YPR167C, strain met16, stronger effect = lower value 1.03 | strain wtn01, stronger effect = lower value 1.02
